Laboratory results: the supplement of paper PMC11732987, “Enantioselective OTUD7B fragment discovery through chemoproteomics screening and high-throughput optimisation” (Communications Chemistry, 2025)

biological target: COPS5 (UniProt Q92905); assay: log2 ratio of Biotin-Ahx-Ub-VS probe labelling (fragment/DMSO); higher = less target engagement (more negative = stronger competition), active = hit call of the paper (q ≤ 0.05, log2 ratio ≤ -1); settings: compound concentration: 200 uM; treatment time: 3 h
Sequence (Q92905 whole entry, looked up, the tested form may be a part): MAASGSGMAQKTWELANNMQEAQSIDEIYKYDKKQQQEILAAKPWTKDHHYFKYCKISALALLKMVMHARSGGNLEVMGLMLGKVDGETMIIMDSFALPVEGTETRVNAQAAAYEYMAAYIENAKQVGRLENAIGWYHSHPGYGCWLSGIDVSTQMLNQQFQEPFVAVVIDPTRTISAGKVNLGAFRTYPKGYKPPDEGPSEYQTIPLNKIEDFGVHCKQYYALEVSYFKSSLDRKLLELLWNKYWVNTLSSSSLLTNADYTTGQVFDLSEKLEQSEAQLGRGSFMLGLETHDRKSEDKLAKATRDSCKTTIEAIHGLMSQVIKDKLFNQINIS
Protocol: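 Competitive ABPP in HEK293T cell lysate. Lysates were treated with each chloroacetamide fragment at 200 µM for 3 h, then with Biotin-Ahx-Ub-VS (0.5 µM, 1 h), NeutrAvidin-enriched and analysed by diaPASEF LC-MS/MS. Protein LFQ was median-normalised; average log2 ratio is fragment/DMSO from an unpaired t-test (n=3 treated, n=44 DMSO). Hits: q ≤ 0.05, log2 ratio ≤ -1, unique peptides ≥ 2.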

log2 ratio of Biotin-Ahx-Ub-VS probe labelling, inactive:
C[C@@H](NC(=O)CCl)c1cccc(C#N)c1 -0.193, COCC1C=CCCN1C(=O)CCl (stereo not given) -0.00365, Cc1ccc(CC(NC(=O)CCl)c2ccccn2)cc1.Cl (stereo not given) -0.0198, O=C(CCl)N1CCC(O)(Cc2ccc(F)cc2)C1 (stereo not given) 0.0199, Cc1nnc(C(NC(=O)CCl)c2ccccc2)n1C (stereo not given) 0.37, O=C(CCl)N1CCCCC12CCOCC2 0.0647, Cl.O=C(CCl)N1CCN(Cc2ccccc2)CC1 -0.0604, O=C(CCl)N1c2ccccc2NC(=O)C12CCCC2 0.325, O=C(CCl)N1CCc2ccccc2C(O)C1 (stereo not given) 0.0553, Cl.O=C(CCl)N1CCCC(c2ncc[nH]2)C1 (stereo not given) 0.0747, O=C(CN1CCN(C(=O)CCl)CC1)Nc1cccc(F)c1 0.273, O=C(CCl)NCCC1COCCO1 (stereo not given) -0.0816, Cc1cccc(C)c1NC(=O)CCl 0.194, CN(CCC(O)c1ccc(Br)cc1)C(=O)CCl (stereo not given) -0.266, Cl.Cn1nc2c(c1CNC(=O)CCl)CCCC2 -0.111, O=C(CCl)NC1CCN(C(=O)C2CCCCC2)CC1 -0.188, O=C(CCl)N1CCOC(c2cccc(F)c2)C1 (stereo not given) -0.0425, N#Cc1ccc(Cl)cc1NC(=O)CCl 0.289, COc1ccccc1C(C)NC(=O)CCl (stereo not given) 0.247, O=C(CCl)NCc1ccc2c(c1)OCO2 0.119, CN(C)S(=O)(=O)c1ccccc1CNC(=O)CCl 0.197, Cc1cccnc1NC(=O)C1CCN(C(=O)CCl)CC1.Cl -0.025, CC(NC(=O)CCl)c1cc2n(n1)CCCC2.Cl (stereo not given) -0.394, O=C(CCl)N1CCC(OCc2ccccc2F)CC1 -0.148, Cc1c(NC(=O)CCl)c(=O)n(-c2ccccc2)n1C -0.0844, CCC1c2ccsc2CCN1C(=O)CCl (stereo not given) -0.188, CN1c2ccccc2C(NC(=O)CCl)CS1(=O)=O (stereo not given) 0.318, Cc1cc(CC(C)NC(=O)CCl)n[nH]1 (stereo not given) 0.0799, Cc1ncsc1CCNC(=O)CCl 0.936, O=C(CCl)N1CCN2C(=O)CCC2C1 (stereo not given) 0.141, CC(=O)Nc1ccc(NC(=O)CCl)cc1 -0.0874, Cl.O=C(CCl)N[C@H]1C[C@@H](n2cccn2)C1 -0.0476, Cc1ccc(CC(CO)CNC(=O)CCl)cc1 (stereo not given) 0.0248, O=C(CCl)Nc1ccccc1C(F)(F)F 0.00522, COc1ccc(-c2csc(NC(=O)CCl)n2)cc1 0.189, O=C(CCl)N1CC2(CCOCC2)C1 0.161, CCc1c[nH]c(CNC(=O)CCl)n1.Cl -0.182, O=C(CCl)N1CCOCC1C1CC1 (stereo not given) 0.143, O=C(CCl)N1CCCC2CCCCC21 (stereo not given) -0.175, O=C(CCl)N(C1CCCC1)C1CCS(=O)(=O)C1 (stereo not given) -0.0682
